The values below come from PubChem BioAssay.

Broadly, the viability is a per cent measure of how many cells are alive, often set against a control.

Inconclusive results are not listed. Activity calls are given as the source filed them. Unless noted, no rule for the calls is given here.

The target of assay [1] is ATP-dependent translocase ABCB1 (Homo sapiens) (UniProt P08183). The experiment in a line: P-glycoprotein substrate transport blockade – cell-based (AID 377; in the data active = fluorescence slope change above about 50%). Particulars: MDR1-expressing cells, fluorescent substrate accumulation slope; stronger effect = higher value; concentration not given here.
ATP-dependent translocase ABCB1 (Homo sapiens), sequence (P08183 whole entry, looked up): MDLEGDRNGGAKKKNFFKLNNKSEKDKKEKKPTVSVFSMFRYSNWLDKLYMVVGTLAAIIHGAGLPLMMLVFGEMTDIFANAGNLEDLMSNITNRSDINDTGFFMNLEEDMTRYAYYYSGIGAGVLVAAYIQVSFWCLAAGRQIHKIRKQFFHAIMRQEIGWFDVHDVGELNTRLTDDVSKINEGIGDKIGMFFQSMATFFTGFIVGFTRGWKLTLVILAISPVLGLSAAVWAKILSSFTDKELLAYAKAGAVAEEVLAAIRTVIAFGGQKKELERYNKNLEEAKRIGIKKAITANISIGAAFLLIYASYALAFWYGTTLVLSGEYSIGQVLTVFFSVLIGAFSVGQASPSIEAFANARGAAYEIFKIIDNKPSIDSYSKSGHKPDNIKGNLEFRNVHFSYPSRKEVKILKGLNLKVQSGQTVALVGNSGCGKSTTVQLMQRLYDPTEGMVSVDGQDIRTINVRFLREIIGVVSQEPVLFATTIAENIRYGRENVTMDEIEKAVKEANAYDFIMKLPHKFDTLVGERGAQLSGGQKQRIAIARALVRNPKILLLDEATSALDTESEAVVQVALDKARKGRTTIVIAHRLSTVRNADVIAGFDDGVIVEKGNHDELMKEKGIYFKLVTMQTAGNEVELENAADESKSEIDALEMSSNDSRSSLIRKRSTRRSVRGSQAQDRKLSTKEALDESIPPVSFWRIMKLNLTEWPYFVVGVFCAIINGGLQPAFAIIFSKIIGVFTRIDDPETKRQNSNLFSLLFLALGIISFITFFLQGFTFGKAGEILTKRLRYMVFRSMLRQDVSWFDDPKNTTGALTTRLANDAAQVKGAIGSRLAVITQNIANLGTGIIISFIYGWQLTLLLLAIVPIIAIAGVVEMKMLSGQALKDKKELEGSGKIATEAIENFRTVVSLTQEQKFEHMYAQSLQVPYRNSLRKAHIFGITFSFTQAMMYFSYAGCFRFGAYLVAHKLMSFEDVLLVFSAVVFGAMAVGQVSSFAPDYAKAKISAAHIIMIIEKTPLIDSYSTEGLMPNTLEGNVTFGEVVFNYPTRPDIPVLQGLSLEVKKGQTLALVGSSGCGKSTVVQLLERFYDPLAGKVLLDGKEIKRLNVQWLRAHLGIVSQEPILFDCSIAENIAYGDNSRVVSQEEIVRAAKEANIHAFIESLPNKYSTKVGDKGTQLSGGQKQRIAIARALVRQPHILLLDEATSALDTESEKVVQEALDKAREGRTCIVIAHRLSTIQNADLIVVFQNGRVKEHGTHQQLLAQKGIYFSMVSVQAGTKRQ
The nature of assay [2]: compounds altering viability of human ES cells (AID 493140).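 Also: cells exposed to compounds for four days before counting.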 Particulars: human embryonic stem cell survival screen; stronger effect = higher value.
Assay [3] in a line: P. berghei load reduction in hepatocytes – cell-based, HepG2, luciferase luminescence, HepG2 viability, primary screen (AID 624349; in the data active = parasite load remaining mostly below about 12%, no sharp cut-off; inactive = mostly above about 10%;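 also: 100% = mean of DMSO negative control wells on the same plate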). Particulars: P. berghei liver stage in HepG2, luciferase luminescence, concentration not given here; parasite load remaining: stronger effect = lower value; viability: measured here: HepG2 viability without parasites.

`C[C@@H]1C(=O)O[C@H]2CC34[C@H]5C[C@@H](C(C)(C)C)C36[C@@H](OC(=O)[C@@H]6O)OC4(C(=O)O5)[C@]21O` (stereo partly drawn): the fluorescence slope change in assay [1] is 57.6% (active). Besides, the survival in assay [2] is 10.1 (inactive). Besides, in assay [3], the parasite load remaining was 79.2% (inactive) and the viability turned out to be 79.7%.
As to `COc1cc(Br)c(CC2c3cc(OC)c(OC)cc3CCN2C)cc1OC` (stereo not drawn), the fluorescence slope change in assay [1] is 9.4% (inactive).
Take `C[C@H](CCC(=O)O)[C@H]1CC[C@H]2[C@@H]3C(O)C[C@@H]4CC(O)CC[C@]4(C)[C@H]3CC[C@]12C` (stereo partly drawn): the fluorescence slope change in assay [1] was 167% (active).
Turning to `NCC1OC(OC2C(N)CC(N)C(OC3OC(CO)C(O)C(N)C3O)C2O)C(N)CC1O` (stereo not drawn), the fluorescence slope change in assay [1] is -2% (inactive). Moreover, the survival in assay [2] was 1.08 (inactive). Besides, in assay [3], the parasite load remaining was 57.1% (inactive) and the viability amounted to 77.2%.
With `c1ccc2c3c([nH]c2c1)C1C2CCC(C4CCCNC42)N1CC3` (stereo not drawn), the fluorescence slope change in assay [1] is 15.6% (inactive). The survival in assay [2] is 1.58 (inactive).
With `COc1ccc2cc3n(c(=O)c2c1OC)CCc1cc2c(cc1-3)OCO2`, the fluorescence slope change in assay [1] was 57.9% (active).
Still for that read-out and setting: to `CC(=O)S[C@@H]1CC2=CC(=O)CC[C@]2(C)[C@H]2CC[C@@]3(C)[C@@H](CC[C@]34CCC(=O)O4)[C@H]12` belongs 162% (active); to `O=S(=O)(O)CCN1CCN(CCO)CC1`, 26.7% (inactive).
Turning to `CC1O[C@H](O[C@]2(O[C@H]3CC[C@@]4(C)C(=CC[C@H]5[C@@H]6C[C@H]7[C@H]([C@H](C)[C@H]8CC[C@H](C)CN87)[C@@]6(C)CC[C@@H]54)C3)C[C@@H](O[C@@H]3OC(CO)[C@@H](O)[C@@H](O)C3O)[C@@H](O)C(CO)O2)C(O)[C@@H](O)[C@H]1O` (stereo partly drawn), the fluorescence slope change in assay [1] is 75.1% (active). Further, the survival in assay [2] is 4.89 (inactive). In addition, in assay [3], the parasite load remaining was 74.2% (inactive) and the viability worked out at 82%.
In the case of `Nc1cccc2c1C(=O)c1cccc(N)c1C2=O`, in assay [1], the fluorescence slope change was 105% (active).
Regarding `CC[C@H](C)[C@H]1O[C@]2(CC[C@@H]1C)C[C@@H]1C[C@@H](C/C=C(\C)C(O[C@H]3C[C@H](OC)[C@@H](O[C@H]4C[C@H](OC)[C@@H](O)[C@H](C)O4)[C@H](C)O3)[C@@H](C)/C=C/C=C3\CO[C@@H]4[C@H](O)C(C)=C[C@@H](C(=O)O1)[C@]34O)O2` (stereo partly drawn), in assay [1], the fluorescence slope change was 136% (active). Besides, the survival in assay [2] is 17.6 (inactive). Besides, in assay [3], the parasite load remaining is 93.7% (inactive) and the viability was 89.6%.
Taken in the same sequence, the figures for `COc1ccc(CC(N)C(=O)N[C@@H]2C(O)[C@H](n3cnc4c(N(C)C)ncnc43)O[C@@H]2CO)cc1` (stereo partly drawn) were 10.7% (inactive), 0.083 (inactive), 13.2% (inactive) and 14.9%.
Taken in the same sequence, the figures for `CC1OC(O[C@H]2/C=C/C=C/C=C/C=C/C=C/C=C/C=C/[C@H](C)[C@@H](O)[C@@H](C)[C@H](C)OC(=O)C[C@H](O)C[C@H](O)CC[C@@H](O)[C@H](O)C[C@H](O)C[C@]3(O)C[C@H](O)[C@@H](C(=O)O)[C@H](C2)O3)C(O)C(N)C1O` (stereo partly drawn) were 94.6% (active), 10.9 (inactive), 50.3% (inactive) and 92.5%.
The corresponding values for `COC1CC(O[C@H]2[C@H](C)[C@@H](OC3OC(C)CC(N(C)C)C3O)[C@@H](C)C[C@]3(CO3)C(=O)[C@H](C)[C@@H](O)[C@@H](C)[C@@H](C)OC(=O)[C@@H]2C)OC(C)C1O` (stereo partly drawn) are 96.5% (active), 26.4 (inactive), 84.7% (inactive) and 90.7%.
Take `COC(=O)C1[C@H]2C[C@H]3c4[nH]c5ccccc5c4CCN3C[C@H]2CC[C@@H]1O` (stereo partly drawn): the fluorescence slope change in assay [1] is 78.8% (active).
Same read-out and setting: the figure for `CC1Nc2ccccc2C1NC(=O)c1ccc(Cl)c(S(N)(=O)=O)c1` (stereo not drawn) is 26.2% (inactive).
Consider `CC1CCC2(OC1)O[C@H]1C[C@H]3[C@@H]4CC[C@H]5C[C@@H](O)CC[C@]5(C)[C@H]4CC(=O)[C@]3(C)[C@H]1[C@@H]2C` (stereo partly drawn), for which the fluorescence slope change in assay [1] is 74.2% (active). Besides, the survival in assay [2] was 3.25 (inactive).
`CC[C@H]1OC(=O)[C@H](C)[C@@H](OC2CC(C)(OC)C(O)C(C)O2)[C@H](C)[C@@H](OC2OC(C)CC(N(C)C)C2O)[C@](C)(O)C[C@@H](C)/C(=N\OCOCCOC)[C@H](C)[C@@H](O)[C@]1(C)O` (stereo partly drawn): the fluorescence slope change in assay [1] is 66.5% (active). In assay [2], the survival is 6.25 (inactive).
Consider `CC(C)N1CCN(c2ccc(OC[C@@H]3CO[C@@](Cn4cncn4)(c4ccc(Cl)cc4Cl)O3)cc2)CC1`, for which the fluorescence slope change in assay [1] is 82.8% (active). Further, the survival in assay [2] was 7.75 (inactive). Moreover, in assay [3], the parasite load remaining was 57.7% (inactive) and the viability is 72.8%.
Consider `O=C(O)CCCC[C@@H]1SCC2NC(=O)NC21` (stereo partly drawn), for which the fluorescence slope change in assay [1] was 79.8% (active).
As for `NCC[C@H](O)C(=O)NC1CC(N)C(OC2OC(CN)C(O)C(O)C2O)C(O)C1OC1OC(CO)C(O)C(N)C1O` (stereo partly drawn), the fluorescence slope change in assay [1] was 13.3% (inactive). For the same compound, the survival in assay [2] is 1.75 (inactive). In addition, in assay [3], the parasite load remaining was 68.1% (inactive) and the viability came out at 76.6%.
The corresponding values for `NCC1OC(OC2C(N)CC(N)C(OC3OC(CO)C(O)C(N)C3O)C2O)C(O)C(O)C1O` (stereo not drawn) are 9.9% (inactive), 5.58 (inactive), 77.1% (inactive) and 78.9%.
Consider `On1ccccc1=S`, for which, in assay [1], the fluorescence slope change was 9% (inactive).
With `CC[N+]1(C)C2CCC1CC(OC(=O)[C@H]1CCC(C(=O)OC3CC4CCC(C3)[N+]4(C)CC)(c3ccccc3)c3ccccc31)C2` (stereo partly drawn), in assay [1], the fluorescence slope change is 92.7% (active). Besides, in assay [2], the survival is 4.5 (inactive).
`CC1=C(C(=O)O)N2C(=O)[C@@H](NC(=O)[C@H](N)c3ccc(O)cc3)C2SC1` (stereo partly drawn): in assay [1], the fluorescence slope change is 66.4% (active).
In the case of `CCCC(=O)Nc1ncnc2c1ncn2[C@@H]1O[C@@H]2COP(=O)(O)O[C@@H]2C1OC(=O)CCC` (stereo partly drawn), the fluorescence slope change in assay [1] was 80% (active). Besides, in assay [2], the survival is 3.33 (inactive).
Regarding `CO[C@@H]1[C@H](OC(N)=O)C(O)[C@H](Oc2ccc3c(O)c(NC(=O)c4ccc(O)c(CC=C(C)C)c4)c(=O)oc3c2C)OC1(C)C` (stereo partly drawn), in assay [2], the survival was 8.33 (inactive).
`O=C(O)c1cc2ccccc2c(Cc2cc3ccccc3c(C(=O)O)c2O)c1O` (tested in a mixture with another compound): the fluorescence slope change in assay [1] was 14.8% (inactive). Besides, the survival in assay [2] was 7.75 (inactive). In assay [3], the parasite load remaining was 58.5% (inactive) and the viability came out at 76.8%.
`CO[C@@H]1[C@@H](OC2OC(C)C(OC3CC(C)(O)C(OC(=O)CC(C)C)C(C)O3)C(N(C)C)C2O)[C@@H](CC=O)C[C@@H](C)[C@@H](O)/C=C/C=C/C[C@@H](C)OC(=O)C[C@H]1OC(C)=O` (stereo partly drawn): the fluorescence slope change in assay [1] is 127% (active). Also, in assay [2], the survival was 16.8 (inactive). In assay [3], the parasite load remaining is 90.7% (inactive) and the viability was determined as 92.1%.
Turning to `CC[C@@H]1OC(=O)[C@H](C)[C@H](O[C@H]2C[C@@](C)(OC)[C@@H](O)[C@H](C)O2)[C@@H](C)[C@@H](O[C@@H]2O[C@H](C)C[C@H](N(C)C)[C@H]2O)C(C)(O)C[C@@H](C)[C@@H]2NC(COCCOC)OC([C@H]2C)[C@]1(C)O` (stereo partly drawn), the survival in assay [2] was 4.33 (inactive). Besides, in assay [3], the parasite load remaining is 84.5% (inactive) and the viability was found to be 77.5%.
On to `CC1Cc2ccccc2N1NC(=O)c1ccc(Cl)c(S(N)=O)c1` (stereo not drawn), for which, in assay [2], the survival was 17.1 (inactive). In assay [3], the parasite load remaining is 50.9% (inactive) and the viability worked out at 94.8%.
Taken in the same sequence, the figures for `CC(=O)NC(CC(=O)O)C(=O)O` (stereo not drawn) were 11.8 (inactive), 89% (inactive) and 77%.
The corresponding values for `CC[C@H]1OC(=O)[C@H](C)[C@@H](O[C@H]2C[C@@](C)(OC)[C@@H](O)[C@H](C)O2)[C@H](C)[C@@H](O[C@H]2O[C@H](C)C[C@H](N(C)C)[C@H]2O)[C@](C)(O)C[C@@H](C)C(=O)[C@H](C)[C@@H](O)[C@]1(C)O` are 35.4 (inactive), 97.5% (inactive) and 81.9%.
Taken in the same sequence, the figures for `CC(C)(O/N=C(/C(=O)N[C@@H]1C(=O)N2C(C(=O)[O-])=C(C[n+]3ccccc3)CS[C@H]12)c1csc(N)n1)C(=O)O` were 5.92 (inactive), 88.2% (inactive) and 82.6%.
For `CC(=O)O[C@H]1C(=O)[C@@]2(C)[C@H](O)C[C@@H]3OC[C@]3(OC(C)=O)[C@@H]2[C@@H](OC(=O)c2ccccc2)[C@@]2(O)C[C@@H](OC(=O)[C@@H](O)[C@H](NC(=O)c3ccccc3)c3ccccc3)C(C)=C1C2(C)C`, the survival in assay [2] was 5 (inactive). Further, in assay [3], the parasite load remaining was 172% (inactive) and the viability turned out to be 89.6%.
Taken in the same sequence, the figures for `C[C@]12CCC(=O)C[C@H]1CC(=O)[C@@H]1[C@@H]2CC(=O)[C@]2(C)CCC[C@@H]12` (tested in a mixture with another compound) were 19.5 (inactive), 107% (inactive) and 86.8%.
As for `COC(=O)C1=CO[C@@H](C)[C@@H]2CN3CCc4c([nH]c5ccccc45)C3C[C@H]12` (stereo partly drawn), in assay [2], the survival is 5.92 (inactive). For the same compound, in assay [3], the parasite load remaining was 62.4% (inactive) and the viability is 77.2%.
Take `Nc1nc(O)c(C2=C3C(=Nc4ccccc43)C(=O)NCC2)[nH]1`: in assay [3], the parasite load remaining was 45.8% (inactive) and the viability came to 99.9%.
For `O=C(N[C@H](CO)[C@@H](O)c1ccc([N+](=O)[O-])cc1)C(Cl)Cl`, in assay [2], the survival was 26.4 (inactive). In assay [3], the parasite load remaining is 100% (inactive) and the viability was 91.7%.
Taken in the same sequence, the figures for `CN=C(NC#N)NCCSCC1N=CN=C1C` (stereo not drawn) were 16.7 (inactive), 100% (inactive) and 88.8%.
On to `CN(C)CC/C=C1/c2ccccc2CSc2ccccc21`, for which the survival in assay [2] is 3.75 (inactive). Further, in assay [3], the parasite load remaining is 68.1% (inactive) and the viability amounted to 76.6%.
Consider `Cc1nc(N)sc1-c1ccnc(Nc2cccc([N+](=O)[O-])c2)n1`, for which, in assay [3], the parasite load remaining was 60.6% (inactive) and the viability turned out to be 87.6%.
With `CCOC(=O)Oc1c(OC)cc(C(=O)OC2CC3CN4CCc5c([nH]c6cc(OC)ccc56)C4CC3C(C(=O)OC)C2OC)cc1OC` (stereo not drawn), the survival in assay [2] is 6.25 (inactive). In assay [3], the parasite load remaining was 55.8% (inactive) and the viability came to 77.6%.
Taken in the same sequence, the figures for `CC(C)CC(=O)NC(C(=O)N[C@H](C(=O)NC(CC(C)C)[C@@H](O)CC(=O)N[C@@H](C)C(=O)NC(CC(C)C)[C@@H](O)CC(=O)O)C(C)C)C(C)C` (stereo partly drawn) were 5.42 (inactive), 67.7% (inactive) and 80.5%.
